Bioassay records deposited in PubChem by Broad Institute.
This is one part of a sample in which hits are shown more often than they occur.
Tg IFNy HTS: T. gondii growth inhibition with IFN-gamma, primary screen, cell-based; Toxoplasma gondii growth in IFN-gamma-treated host cells; hits give low values; activity change, negative = inhibition, % (no concentration beside the values); 69,000 tested, 3.8% active; AID 1259416, 2018; in the data active means activity change below about -70%, passing the limit was not always enough;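 further: host cells are HeLa cells infected with Toxoplasma gondii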
Starred values were filed as active, the others as inactive; i = inactive; ! = not active in a repeat.

SMILES	Tg IFNy HTS
Cc1noc(C)c1S(=O)(=O)N1CCC[C@@H]1C(=O)NCCc1csc(-c2ccccc2)n1	13
CN(C)C/C=C/C(=O)Nc1cc2c(Nc3ccc(F)c(Cl)c3)ncnc2cc1O[C@H]1CCOC1	-75*
CCOCC(=O)N1CC[C@@H]2CN(c3ccc(C)nn3)CCO[C@H]2C1	7
CCCCCCOc1nsnc1C1=CCCN(C)C1	-75*
Cc1cc(C)nc(Nc2ccc(O)cc2)n1	-5
Cn1nc(Cn2cccc2)c2c1CN(C(=O)CCC(=O)O)C2	-1
Cc1cccc(C(=O)N2CCc3c([nH]c4ccccc34)C2c2ccc(F)cc2)c1 (configuration not stated)	-44
Cc1oc(-c2cccc(Cl)c2)nc1CSc1nc2c(=O)[nH]cnc2n1-c1ccccc1	-84*
CC(C)NS(=O)(=O)c1ccc2[nH]c(=O)ccc2c1	i
Cc1ccccc1-n1nc(C)c(CN(CCCN2CCOCC2)Cc2cccnc2)c1C	-53
COC(=O)CC(=O)Nc1ccc(-c2nc(-c3ccc(C)cc3C)co2)cc1	88
OC(COCc1ccccc1)CN1CCNCC1 (configuration not stated)	-11
COc1ccc(-c2cc(-c3ccc4ccccc4c3)n(C)c2-c2ccc(F)cc2)cc1	-94*
COCCN1CC2(CCC1=O)CCN(C(=O)C1CC=CC1)CC2	15
CNCCCC12CCC(c3ccccc31)c1ccccc12	-79*!
Cc1nnc([C@@H]2CC[C@H]3[C@H](CCN3Cc3cccs3)O2)o1	19
COc1cccc(-n2c(=O)c(C(=O)NCc3ccccc3F)c(O)c3cccnc32)c1	100
COc1ccc(C(=O)Nc2ccc(C(=O)OCC(=O)c3ccccc3)cc2)cc1OC	11
O=C(Nc1cccc(Cl)c1)Nc1ncc(CCNc2ncnc3ccsc23)s1	-73*
O=C(OCN1C(=O)c2ccccc2C1=O)c1ccc(F)cc1	8
COc1cccc(NC(=O)CN2C(=O)CCc3cc(S(=O)(=O)N4CCC(C)CC4)ccc32)c1	-41
CN1CCN(Cc2nc3c(c(=O)n(C)c(=O)n3C)n2CCCO)CC1	9
COc1ccc(-n2c(-c3ccccc3)cnc2SCC(=O)Nc2cc(C)cc(C)c2)cc1	-98*
CCc1ccc(Nc2nc(C(=O)NCc3ccc(OC)c(OC)c3)nc3ccccc23)cc1	-79*
CS(=O)(=O)N1CCCC1CCc1ccc(Cl)nn1 (configuration not stated)	41
SMILES	Tg IFNy HTS
N=C(N=C(N)N)N1CCOCC1	11
CNc1cc(C(=O)N(Cc2cccnc2)Cc2ccc3c(c2)OCO3)ccn1	-5
COc1ccc(-c2[nH]ncc2-c2ncc[nH]2)cc1	0
Cc1nn(CCO)cc1CN1CCN(S(=O)(=O)c2ccccc2)CC1	-7
CC(C)NC[C@@H](C(=O)N1CCN(c2ncnc3c2[C@H](C)C[C@@H]3O)CC1)c1ccc(Cl)cc1	7
COc1ccc(NC(=O)Cn2ncc3c(N4CCC(C)CC4)ncnc32)cc1OC	52
CCOc1ccccc1-c1nc(Cn2cnc3nc4c(cc3c2=O)CC(C)CC4)c(C)o1 (configuration not stated)	98
Cc1cc(C)n(C)c(=O)c1C(=O)Nc1ccc(N2CCCCC2)c2nonc12	55
Cc1cccc(CN2CCC3(CCN(Cc4nccn4C)CC3)C2=O)c1	-5
COc1ccc(Oc2ccc(C(=O)NCCc3ccccn3)cc2)cc1	-54
N=C1C(c2nc3ccccc3s2)=C(O)CN1CCc1c[nH]c2ccccc12	8
Cc1ccc(NC(=O)N(Cc2ccco2)Cc2cc3cc4c(cc3[nH]c2=O)OCCO4)cc1	-5
O=C(CN1C(=O)CCc2cc(Br)ccc21)N1CCN(c2ccccc2)CC1	-43
O=C(CSc1ccccn1)c1ccc(OCc2ccc(F)cc2)cc1	-23
COc1ccc2oc(CNC(=O)CN3CCCCCC3)nc2c1	1
COCC1(C(=O)NCc2nncn2C2CCCCC2)CCC1	-2
COc1ccc(S(=O)(=O)Nc2ccc3c(c2)CCC(=O)N3CC(C)C)cc1	30
Cc1ccccc1-c1ccc2c(c1)O[C@H](CN(C)C(=O)Nc1ccc(C(F)(F)F)cc1)[C@@H](C)CN([C@H](C)CO)S2(=O)=O	-97*
c1ccc(Cc2cn[nH]c2C2CCNCC2)cc1	-5
COc1ccc(NS(=O)(=O)c2ccc(NC(=O)c3cc4ccccc4o3)cc2)cc1	-71*
Fc1ccc(C(F)(F)F)cc1CN1CCCC1c1ccccn1 (configuration not stated)	15
CCOc1cccc(C2c3[nH]c4ccccc4c3CCN2C(=O)c2cccc(OC)c2)c1 (configuration not stated)	-103*
COc1ccccc1CNC(=O)CN1CCC(O)(c2ccccc2C)C1 (configuration not stated)	4
Fc1ccc(-c2ncnc3c2CCN(c2ncccn2)CC3)cc1	-51
O=C(NCc1cccc(Br)c1)c1c(O)c2cccnc2[nH]c1=O	7
SMILES	Tg IFNy HTS
CC(C)c1nc(CN(C)C(=O)C2CCOC2)no1 (configuration not stated)	-42
COc1ccc(CC(=O)Nc2ccc(-c3nc(Cn4nc(C)cc4C)c(C)o3)cc2)cc1	-33
CC(C)C(=O)c1ccc2nnc3ncn(CC4CCCO4)c3c2c1 (configuration not stated)	3
O=C(NCCc1csc(-c2ccccc2)n1)c1ccc(Cl)cc1	399
CCOc1ccc(-c2cnc(-c3nccn3CC)[nH]2)cc1OCC	-81*
Cc1ccc(N2CC3(CCN(C(=O)Cc4ccc(F)cc4)C3)CC2=O)cc1 (configuration not stated)	-113*
Cc1ccc(CN(CCCn2ccnc2)Cc2ccnc(N3CCOCC3)n2)o1	4
CN(C)C1CCN(C(=O)c2cnc(-c3noc4cc(-c5ccc(F)cc5)ccc34)s2)CC1	-82*
COCCN1CCC(c2cc3c(ncn3C(C)C)c(N3CCCC3)n2)CC1	2
COc1ccc(C(=O)N(c2cccc(Cl)c2)C2(C(=O)NCc3ccccc3)CCN(C(C)=O)CC2)cc1	109
CC(C)c1ccc2[nH]c(=O)c(CNc3ccc4[nH]ncc4c3)cc2c1	-82*
COC(C)c1cccc(-c2nc(C(F)(F)F)nc(C)c2C)c1 (configuration not stated)	-22
CN(C)C[C@@H]1CC2CN(Cc3nccn3C)CCC2N1C (some centres not stated)	-2
C=CCN(CC#Cc1ccccc1)Cc1ccncc1	5
CCOC(=O)c1c(NC(=O)c2ccco2)sc(C)c1C	-3
C[C@]12CCC(=O)C=C1CC[C@@H]1[C@@H]2CC[C@@]2(C)[C@H]1CC[C@]2(O)C(=O)CO	3
COc1ccc(-c2noc(-c3c(O)c4cc(F)ccc4n(C)c3=O)n2)cc1	16
